This passage reports activation, Potency and viability results from PubChem BioAssay (NCATS).

“And” between values parts separate entries of the source, which are not always exact repeats. Equal values may be shown once. Records with an inconclusive call do not appear. Unmarked numbers belong to inactive results. The source made the active and inactive calls. Unless noted, calls come from the whole dose curve; as a rule, active = well fitted curve in the direction sought with a large enough effect; inconclusive = small, poorly fitted or top-dose-only effect, or another doubt; inactive = no such curve, though single readings can be large; an effect the other way counts as inactive or inconclusive.

Test [1] concerns the target Cellular tumor antigen p53 (Homo sapiens) (UniProt P04637). As to the kind of experiment: Primary qHTS for small molecule compounds that upregulate eGFP-tagged delta133p53alpha (in N-terminal) cells. (AID 2060322).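 Note: cells pre-induced with doxycycline then dosed without doxycycline; series mostly up to about 56 µM; 0% = DMSO vehicle and 100% = reference activator; nearly all actives have a fitted effect of over 75% in size.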 The settings on record: NCI-H358 eGFP-delta133p53alpha fluorescence, 24 h; activation: stronger effect = higher value. In outline: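 NCI-H358 cells pre-induced 24 h with 10 ng/ml doxycycline for eGFP-delta133p53alpha, plated dox-free and exposed 24 h at 37C to titrated compounds. Fixed, Hoechst-stained; gated GFP peak intensity by laser scanning cytometry, normalized to DMSO (0%) and 57.5 uM 5-azacytidine (100%).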

For test [2] the target is unchanged. Kind of test: Primary qHTS for small molecule compounds that upregulate eGFP-tagged delta133p53alpha (in C-terminal) cells. (AID 2060324).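 Note: 0% = DMSO wells and 100% = 57.5 µM 5-azacytidine.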 The procedure, abridged: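 Doxycycline (100 ng/ml, 24 h) first induced the eGFP fusion in NCI-H358 C-terminal-tag cells. Washed-out cells then received titrated compounds for 24 h at 37 °C before paraformaldehyde fixation, Hoechst staining and cytometric GFP quantification.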

The target of test [3] is Aldehyde dehydrogenase, mitochondrial (Homo sapiens) (UniProt P05091). As to the kind of experiment: qHTS for Inhibitors of the Aldehyde Dehydrogenase Family (ALDH2) Validation screens (AID 2061302; active = well fitted inhibition curve with a large enough effect; title and protocol of this record describe different tests;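 note: plate controls were DMSO vehicle for no effect and maximal DPI positive control response for full effect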).
Test [4] concerns the target Retinaldehyde dehydrogenase 3 (Homo sapiens) (UniProt P47895). As to the kind of experiment: qHTS for Inhibitors of the Aldehyde Dehydrogenase Family (ALDH1A3) Validation screen (AID 2061312). Note: % is set by controls: 0 for no effect and ±100 for the full control effect; nearly all actives have a fitted effect of over 45% in size.
Test [5] in a line: BET inhibitor-based combinations targeting novel dependencies in MECOM-rearranged (r) AML: OCI-AML3 cell line (AID 2202232).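 Note: series mostly up to about 46 µM; plate controls were DMSO vehicle wells for no effect and wells without cells for full effect; nearly all actives have a fitted effect of over 35% in size.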 The settings on record: Potency: OCI-AML3 viability. In outline:
(§1)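 Here, 11-point titrations of each agent were applied to 500 seeded cells and incubated 48 hr; CellTiter-Glo signal, scaled against DMSO and empty wells, was integrated as AUC, then Z-scored within the individual line.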

Test [6] in a line: BET inhibitor-based combinations targeting novel dependencies in MECOM-rearranged (r) AML: MV-4-11 cell line (AID 2202233).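 Note: plate controls were DMSO for no effect and blank wells for full effect; nearly all actives have a fitted effect of over 45% in size.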 In outline: (§2)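 Normalized to DMSO and empty-well controls, the luminescence data from CellTiter-Glo after 48 hr drug exposure were fitted across 11 concentrations. Reported metrics are area under the dose-response curve and its Z-transformed form.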
A short description of test [7]: BET inhibitor-based combinations targeting novel dependencies in MECOM-rearranged (r) AML: UCSD-AML1 cell line (AID 2202235).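 Note: series mostly up to about 46 µM; plate controls were DMSO vehicle wells for no effect and blank wells for full effect; nearly all actives have a fitted effect of over 40% in size.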 In outline: as §2
Test [8] is described as follows: BET inhibitor-based combinations targeting novel dependencies in MECOM-rearranged (r) AML: AML-191 cell line (AID 2202236;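 note: plate controls were vehicle wells for no effect and wells without cells for full effect; nearly all actives have a fitted effect of over 35% in size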). In outline:
as §1

A short description of test [9]: BET inhibitor-based combinations targeting novel dependencies in MECOM-rearranged (r) AML: AML-194 cell line (AID 2202237;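 note: plate controls were vehicle wells for no effect and wells without cells for full effect; nearly all actives have a fitted effect of over 40% in size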). The procedure, abridged:
as §1

The nature of test [10]: BET inhibitor-based combinations targeting novel dependencies in MECOM-rearranged (r) AML: HNT-34 cell line (AID 2202234).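 Note: plate controls were vehicle wells for no effect and cell-free wells for full effect; nearly all actives have a fitted effect of over 35% in size.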 In outline: as §2
Test [11] deals with Retinaldehyde dehydrogenase 3 (Homo sapiens) (UniProt P47895). As to the kind of experiment: qHTS for Inhibitors of the Aldehyde Dehydrogenase Family (ALDH1A3) Confirmatory screens (AID 2061311). Note: potency is the fitted concentration of half-maximal effect; nearly all actives have a fitted effect of over 60% in size.
In test [12] the target is Retinal dehydrogenase 2 (Homo sapiens) (UniProt O94788). As to the kind of experiment: qHTS for Inhibitors of the Aldehyde Dehydrogenase Family (ALDH1A2) Confirmation screens (AID 2061314). Note: potency is the fitted concentration of half-maximal effect; nearly all actives have a fitted effect of over 65% in size.
A short description of test [13]: BET inhibitor-based combinations targeting novel dependencies in MECOM-rearranged (r) AML: SET-2 cell line (AID 2202231).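 Note: plate controls were DMSO treated cells for no effect and wells without cells for full effect; nearly all actives have a fitted effect of over 35% in size.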 The settings on record: SET-2 AML cells viability, CellTiter-Glo luminescence, 48 h; viability: stronger effect = lower value, series mostly up to about 46 µM. In outline: as §1

Cellular tumor antigen p53 (Homo sapiens), sequence (P04637 whole entry, looked up): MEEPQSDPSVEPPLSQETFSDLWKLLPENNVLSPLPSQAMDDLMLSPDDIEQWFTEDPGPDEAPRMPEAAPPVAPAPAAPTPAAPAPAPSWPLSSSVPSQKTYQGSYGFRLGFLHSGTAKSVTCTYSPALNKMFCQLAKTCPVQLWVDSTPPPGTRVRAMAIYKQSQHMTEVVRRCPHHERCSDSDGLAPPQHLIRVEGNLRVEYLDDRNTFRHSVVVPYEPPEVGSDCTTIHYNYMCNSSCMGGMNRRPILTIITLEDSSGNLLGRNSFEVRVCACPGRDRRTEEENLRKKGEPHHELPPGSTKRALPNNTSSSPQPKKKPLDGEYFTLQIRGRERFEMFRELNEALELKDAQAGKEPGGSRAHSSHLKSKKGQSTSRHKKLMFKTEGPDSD

On to `Clc1cc(I)cc(Cl)c1NC1=NCCN1`, for which the activation in test [1] was -24.7%. The Potency result in test [2], in [3] and in test [4] was “inactive” throughout.
Regarding `COc1ccc2c(c1)C13CCCCC1C(C2)N(C)CC3` (stereo unspecified), the activation in test [1] is -0.635%. In addition, the Potency result in test [2], in test [3] and in [4] was “inactive” each time.
In the case of `C[C@]12N[C@H](Cc3ccccc31)c1ccccc12`, the activation in [1] is -0.686%. The Potency entry in [2], in test [3] and in test [4] was “inactive” throughout.
On to `CNCC(O)c1ccc(O)cc1` (stereo unspecified), for which, in [1], the activation was -9.6% and -1.8% and -6.7%. Besides, the Potency result in test [2], in test [3], in test [4], in test [5], in [6] and in test [7] was “inactive” in each case. For the same compound, the Potency result in test [8] and in test [9] was “inactive” each time.
`CCNC(=O)[C@H]1O[C@@H](n2cnc3c(N)ncnc32)[C@H](O)[C@@H]1O`: in [1], the activation is 1.33%. The Potency entry in test [2], in [3] and in test [4] was “inactive” in each case.
In the case of `COc1ccc(C(=O)N2CCCC2=O)cc1`, the activation in test [1] was 27.7% and -18.6% and -9.06%. Also, the Potency result in test [2], in test [3], in test [4], in test [6], in test [10] and in test [7] was “inactive” throughout.
For `NCC(CP(=O)(O)O)c1ccc(Cl)cc1` (stereo unspecified), the activation in test [1] was -1.72%. For the same compound, the Potency result in [2], in [3] and in [4] was “inactive” throughout.
Take `NC(=O)CN1CCCC1=O`: the activation in [1] is -3.35% and 1.41%. Moreover, the Potency entry in test [2], in [3] and in [4] was “inactive” each time.
Turning to `CN1CC[C@@]2(C)c3cc(O)ccc3N(C)C12` (stereo partly specified), the activation in [1] is -31.1%. Also, the Potency result in [2] was “inactive”. Also, the figures for the Potency in [11] and in test [12] were 10.1 µM (active) and 4.49 µM (active), respectively.
`CC(C)(C)NCC(O)c1ccccc1Cl` (stereo unspecified): the activation in test [1] is 26.8% and -4.18%. The Potency result in test [2], in test [3] and in [4] was “inactive” in each case.
Turning to `CCCN(CCC)CCc1ccc(O)c(O)c1`, in [1], the activation is -0.248%. Further, the Potency result in [2], in test [3] and in [4] was “inactive” throughout.
In the case of `CCCN1CC[C@@H]2c3cc(O)ccc3CC[C@@H]21`, the activation in [1] is -3.44%. The Potency result in [2], in [3] and in test [4] was “inactive” in each case.
In the case of `N[C@@]1(C(=O)O)CC[C@@H](C(=O)O)C1`, the activation in test [1] is 21.8%. Also, the Potency entry in test [2], in test [3] and in [4] was “inactive” each time.
Regarding `NC(CP(=O)(O)O)C(=O)O` (stereo unspecified), the activation in test [1] is -3.82%. Moreover, the Potency entry in test [2], in test [3] and in test [4] was “inactive” each time.
`COc1ccc2[nH]c3c(c2c1)CCNC3`: the activation in test [1] was -23.5%. Besides, the Potency entry in [2], in test [3] and in test [4] was “inactive” throughout.
For `Clc1cnc(Oc2ccc(Oc3ncc(Cl)cc3Cl)cc2)c(Cl)c1`, the activation in [1] was -22.6%. Also, the Potency result in [2], in test [3] and in test [4] was “inactive” each time.
Take `Cc1nccc2c1[nH]c1ccccc12`: in test [1], the activation was -18.9%. The Potency entry in test [2], in test [3] and in test [4] was “inactive” in each case.
Take `c1ccc2sc(C3(N4CCCCC4)CCCCC3)cc2c1`: in test [1], the activation was 14.7%. The Potency result in test [2], in [3] and in [4] was “inactive” each time.
In the case of `OC1CCCCC1N1CCC(c2ccccc2)CC1` (stereo unspecified), the activation in test [1] was -21.4%. Besides, the Potency result in test [2], in [3] and in [4] was “inactive” each time.
In the case of `O=C1C=CC(=O)C=C1`, in [1], the activation was 48.4%. Moreover, the Potency result in [2], in test [3] and in test [4] was “inactive” in each case.
Turning to `CCCN(CCC)C1CCc2cccc(O)c2C1` (stereo unspecified), in [1], the activation was 29.8%. Moreover, the Potency entry in [2], in [3] and in test [4] was “inactive” each time.
As to `CCCN1CCO[C@@H]2c3cc(O)ccc3OC[C@H]21`, the activation in test [1] was -9.95%. Further, the Potency result in test [2], in [3], in [10], in test [7], in test [8] and in test [9] was “inactive” in each case. The viability in [13] was 92%.
As for `C[C@]12CCC3C(CC[C@H]4C[C@H](O)CC[C@]34C)C1CC[C@@H]2C(=O)CO` (stereo partly specified), the activation in test [1] is -8.4%. Besides, the Potency entry in test [3] and in [4] was “inactive” each time.
With `CC(N)c1cccc(Cl)c1Cl` (stereo unspecified), the activation in [1] is -35.4%. Also, the Potency entry in test [3] and in test [4] was “inactive” each time.
